From PubChem BioAssay
Calls of active or inactive are those of the source.

Biological target: Dihydroorotate dehydrogenase (quinone), mitochondrial (Plasmodium falciparum (isolate 3D7)) (UniProt Q08210)
Experiment: inhibition of P. falciparum DHODH – biochemical, C-terminal His tag, absorbance 600 nm, primary screen (AID 1175);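 note: recombinant parasite enzyme with a five histidine tag at its C terminus; test concentration not given here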
Settings: PfDHODH enzyme, DCIP absorbance 600 nm; higher = more signal, called active from +8 up or from −8 down

Chain of Dihydroorotate dehydrogenase (quinone), mitochondrial (Plasmodium falciparum (isolate 3D7)) (Q08210 whole entry, looked up): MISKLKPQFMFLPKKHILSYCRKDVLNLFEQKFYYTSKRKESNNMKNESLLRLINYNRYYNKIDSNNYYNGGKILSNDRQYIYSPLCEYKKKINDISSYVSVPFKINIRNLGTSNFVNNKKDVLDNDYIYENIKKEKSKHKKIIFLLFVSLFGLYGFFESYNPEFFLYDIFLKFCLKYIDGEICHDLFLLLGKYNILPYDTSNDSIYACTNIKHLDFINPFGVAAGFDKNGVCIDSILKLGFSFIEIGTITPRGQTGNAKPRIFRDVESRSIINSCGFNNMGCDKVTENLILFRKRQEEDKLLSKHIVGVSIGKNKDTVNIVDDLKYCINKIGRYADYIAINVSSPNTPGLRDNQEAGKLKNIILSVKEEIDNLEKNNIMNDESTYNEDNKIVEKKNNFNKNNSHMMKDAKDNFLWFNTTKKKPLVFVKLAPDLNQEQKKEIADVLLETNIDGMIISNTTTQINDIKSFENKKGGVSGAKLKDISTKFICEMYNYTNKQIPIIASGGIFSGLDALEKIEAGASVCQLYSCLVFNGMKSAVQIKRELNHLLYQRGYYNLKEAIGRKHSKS

Row | SMILES | composite z-score
1 | [N-]=[N+]=NCc1ccccc1C[C@@]1(C(=O)N2CCOCC2)N=C(c2ccc(OCCCO)cc2)O[C@@H]1c1ccccc1CN=[N+]=[N-] | -0.346 (inactive)
2 | O=C(NCc1ccccc1)[C@]1(CCS(=O)(=O)c2ccccc2)N=C(c2ccc(OCCCO)cc2)O[C@@H]1c1ccccc1 | -0.549 (inactive)
3 | O=C1c2ccccc2[C@@]2(Cc3ccccc3N(Cc3ccccc3)C2=O)[C@H](c2ccc(CO)cc2)N1C1CCCCC1 | -11.6 (active)
4 | COc1ccc(C(O)C2C=CC3C(=O)N(C)C(=O)C3N2Nc2ccccc2)cc1OCc1ccccc1 (stereo unspecified) | 0.669 (inactive)
5 | CCCNC(=O)[C@@]1(c2ccc([N+](=O)[O-])cc2)CC(=O)N(CC23CC4CC(CC(C4)C2)C3)[C@@H]1c1ccc(CO)cc1 | -0.225 (inactive)
6 | O=C1O[C@@H](c2ccccc2)[C@@H](c2ccccc2)N2[C@@H](c3ccc(O)cc3)[C@]3(C(=O)Nc4ccc(C#CC5(O)CCCCCC5)cc43)[C@@H](C(=O)N3CCCCCCC3)[C@H]12 | 0.916 (inactive)
7 | CC(C)CNC(=O)[C@@H]1c2ccccc2C(=O)N(Cc2cc(C(F)(F)F)cc(C(F)(F)F)c2)[C@H]1c1ccc(CO)cc1 | -0.697 (inactive)
8 | O=C1O[C@H](c2ccccc2)[C@H](c2ccccc2)N2[C@H]1[C@@H](C(=O)O)[C@]1(C(=O)Nc3ccc(C#CC4(O)CCCCCC4)cc31)[C@H]2c1ccc(OCCO)cc1 | -4.61 (inactive)
9 | CCCC[C@@H]1C[C@H]1[C@@H](NC(=O)c1ccc(-c2ccccc2)cc1)c1ccc(-c2ccccc2)cc1 | -1.12 (inactive)
10 | Cc1ccccc1C(O)C1C=CC2C(=O)N(C)C(=O)C2N1N1CCCCC1 (stereo unspecified) | -0.318 (inactive)
11 | Cc1cc(C)c(C(O)C2C=CC3C(=O)N(C)C(=O)C3N2Nc2ccccc2)c(C)c1 (stereo unspecified) | 0.0016 (inactive)
12 | COc1ccc(C#Cc2ccc3c(c2)[C@]2(C(=O)N3)[C@H](C(=O)NC[C@H](O)c3ccccc3)[C@H]3C(=O)O[C@H](c4ccccc4)[C@H](c4ccccc4)N3[C@@H]2c2ccc(OCCO)cc2)cc1 | -0.0157 (inactive)
13 | C=C(C(=O)CC[C@H](OC(C)=O)c1ccc(OCCO)cc1)C(C)C | -8.01 (active)
14 | CN(C)C(=O)[C@@]1(CCC(=O)OC(C)(C)C)N=C(c2ccc(OCCCO)cc2)O[C@H]1c1ccccc1 | -0.507 (inactive)
15 | [N-]=[N+]=NCc1ccccc1C[C@]1(C(=O)O)N=C(c2ccc(OCCCO)cc2)O[C@H]1c1ccccc1CN=[N+]=[N-] | -2.16 (inactive)
16 | COc1cc(CO)ccc1OC(C)=O | -1.75 (inactive)
17 | CC(C)=CCCC(C)=CC(O)C1C=CC2C(=O)N(c3ccccc3)C(=O)C2N1Nc1ccccc1 (stereo unspecified) | 0.0928 (inactive)
18 | CC(C)c1ccc(NN2C(C(O)c3ccc(N(C)C)cc3)C=CC3C(=O)N(c4ccccc4)C(=O)C32)cc1 (stereo unspecified) | 0.421 (inactive)
19 | COCCOC(=O)N1C(=O)[C@@]2(c3cc(C#CCC(C(=O)OC)C(=O)OC)ccc31)[C@H](C(=O)N1CCCCCCC1)[C@H]1C(=O)O[C@H](c3ccccc3)[C@H](c3ccccc3)N1[C@@H]2c1ccc(OCCO)cc1 | -0.352 (inactive)
20 | O=C1OCCC=C[C@H]2OC34C=CCN(Cc5ccccc5)C(=O)[C@H]3N(CCCCCCO)C(=O)[C@@H]4C12 (stereo partly specified) | 0.261 (inactive)
21 | Cc1ccc(S[C@]2(C(=O)NCCN3CCOCC3)CC(=O)N(Cc3cc(C(F)(F)F)cc(C(F)(F)F)c3)[C@@H]2c2ccc(CO)cc2I)cc1 | -0.483 (inactive)
22 | CCCCCN1CC=CC23O[C@@H]4/C=C\CCC(C)OC(=O)C4[C@H]2C(=O)N(CCCCCO)[C@@H]3C1=O (stereo partly specified) | 0.121 (inactive)
23 | O=C1C2C=CC(C(O)c3cccs3)N(Nc3ccccc3F)C2C(=O)N1c1ccccc1 (stereo unspecified) | 0.609 (inactive)
24 | NCCCCCCNC(=O)[C@H]1C[C@H]2C(=O)NCC(=O)N2[C@H]1c1cccc(OCCO)c1 | -0.42 (inactive)
25 | COC(=O)C(CC#Cc1ccc2c(c1)[C@]1(C(=O)N2)[C@H](c2ccc(OCCO)cc2)N2[C@H](c3ccccc3)[C@H](c3ccccc3)OC(=O)[C@H]2[C@@H]1C(=O)NC[C@H](O)c1ccccc1)C(=O)OC | 0.676 (inactive)
26 | CCCN1C(=O)[C@@]2(CCC(=O)OC(C)(C)C)N=C(c3ccc(OCCCO)cc3)O[C@H]2c2ccccc21 | -0.0393 (inactive)
